# ssDAF12 agonist – S. stercoralis DAF-12 activation, primary screen | actives 1% (n = 370,000) | HEK293 ssDAF-12/GRIP1 lit1-tk-luc reporter, luminescence; % of 3 µM dafachronic acid response | activation, % at 6.8 µM | AID 652126;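 active = activation above the mean over all tested compounds plus 3 SD, cut at about 0.9% in these data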;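 note: 0% = DMSO-only wells and 100% = 3 µM delta7-dafachronic acid wells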
# DAX1 inh-1 – NR0B1 (DAX1) inhibition; P51843; HEK293 Gal4-DAX1 luciferase reporter, luminescence; actives 0.99% (n = 340,000); inhibition, % at 6.75 µM;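 active = inhibition above the mean over all tested compounds plus 3 SD, cut at about 4.2% in these data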;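 note: 0% = DAX1-transfected cells with DMSO and 100% = empty-vector control cells with DMSO; inhibition shows as a rise in luminescence from relieved DAX1 repression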
# Target sequence (P51843 207-470 limits assumed): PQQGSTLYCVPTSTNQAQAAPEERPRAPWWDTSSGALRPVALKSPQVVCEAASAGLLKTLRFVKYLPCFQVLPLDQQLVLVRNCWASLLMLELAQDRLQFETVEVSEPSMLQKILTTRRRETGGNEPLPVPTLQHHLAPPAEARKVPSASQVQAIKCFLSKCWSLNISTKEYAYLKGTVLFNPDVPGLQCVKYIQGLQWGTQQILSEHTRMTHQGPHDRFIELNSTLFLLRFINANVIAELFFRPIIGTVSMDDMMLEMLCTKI
# DAX1 inh-2 – blocks DAX1 repression of SF-1 activated StAR promoter; HEK293T StAR-luciferase reporter, SF-1/DAX-1 repression relief; actives 1.1% (n = 370,000); inhibition, % at 6.8 µM; AID 652010;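 active = inhibition above the mean over all tested compounds plus 3 SD, cut at about 3.6% in these data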;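 note: 0% = DAX-1 cells with DMSO and 100% = cells lacking DAX-1 with DMSO; higher inhibition means more luminescence from relief of DAX-1 repression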
# hgDAF-12 ag – agonists of H. glycines DAF-12 nuclear receptor | activation, % at 6.8 µM | AID 687014 | actives 1.8% (n = 370,000) | HEK293 GAL4-hgDAF12 UAS-luciferase reporter, agonist luminescence; normalized to butyrate control;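 active = activation above a cutoff set at the mean of all screened compounds plus 3 SD, cut at about 10% in these data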;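 note: 0% = DMSO wells and 100% = sodium butyrate wells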
# hcDAF12 agonist – activators of H. contortus DAF-12 nuclear receptor; HEK293 hcDAF-12 lit1-tk-luc reporter, luminescence; 0% DMSO, 100% Δ7-dafachronic acid; activation, % at 6.8 µM; actives 1.4% (n = 370,000); AID 652067;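 active = activation above the mean of all tested compounds plus 3 SD, cut at about 5.5% in these data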;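 note: 100% = response to 3 µM Δ7-dafachronic acid high control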
# DAX1 conf – NR0B1 (human) inhibition, confirmation; shares compounds with DAX1 inh-2; HEK293T StAR-promoter luciferase reporter, SF-1/DAX-1 repression; inhibition, % at 6.8 µM; actives 87% (n = 2,400); AID 652134;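 active = inhibition above the average of every tested compound plus 3 SD, cut at about 3.8% in these data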;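 note: 0% = DAX-1 cells with DMSO and 100% = no DAX-1 control cells with DMSO; active compounds raise luminescence by relieving repression of the StAR reporter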
# SF1 AF2mut Luc – counter-screen for DAX1 inhibitors: nonselective inhibitors with SF-1 AF2 mutant; shares compounds with DAX1 inh-2; HEK293 StAR-luciferase, luminescence; inhibition, % at 6.8 µM; actives 78% (n = 2,400); AID 652136;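 active = inhibition above the mean of all tested compounds plus 3 SD, cut at about 3% in these data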;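 note: 0% = DAX-1 transfected cells with DMSO and 100% = cells without DAX-1 with DMSO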
# LXR ag – LXR-beta agonism as hcDAF-12 counter-screen; shares compounds with hcDAF12 agonist; HEK293 Gal4-LXR tk-luc reporter, luminescence, 24 h; normalized: DMSO 0%, positive control 100%; activation, % at 6.8 µM; 3,400 tested, under 10 active; AID 743027;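 active = mean percent activation of the reporter above a cutoff set as the average over tested compounds plus their standard deviation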
# Target sequence (P55055 whole entry, looked up, the tested form may be a part): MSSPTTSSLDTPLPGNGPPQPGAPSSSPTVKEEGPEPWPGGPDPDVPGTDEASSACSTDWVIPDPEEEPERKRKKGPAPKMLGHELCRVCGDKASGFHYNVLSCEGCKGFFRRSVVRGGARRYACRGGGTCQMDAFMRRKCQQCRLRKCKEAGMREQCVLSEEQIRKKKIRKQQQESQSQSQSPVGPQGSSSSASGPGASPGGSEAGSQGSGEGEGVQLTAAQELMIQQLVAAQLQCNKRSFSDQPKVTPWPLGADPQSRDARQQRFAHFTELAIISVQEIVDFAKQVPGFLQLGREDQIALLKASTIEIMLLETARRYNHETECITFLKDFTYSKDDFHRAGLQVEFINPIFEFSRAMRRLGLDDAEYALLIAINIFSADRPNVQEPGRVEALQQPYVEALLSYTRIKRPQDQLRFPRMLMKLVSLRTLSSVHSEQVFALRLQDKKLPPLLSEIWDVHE
# hcDAF12 ag – confirmation of H. contortus DAF-12 agonists; shares compounds with hcDAF12 agonist; HEK293 hcDAF-12 lit1-tk-luc reporter, luminescence; % of Δ7-dafachronic acid response; actives 61% (n = 3,400); AID 743032; activation, % at 6.8 µM;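 active = mean activation across triplicate tests above the threshold derived from the earlier primary screen, cut at about 5.5% in these data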;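 note: 0% = DMSO only wells and 100% = 3 µM Δ7-dafachronic acid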
# hgDAF12 conf – confirmation of H. glycines DAF-12 agonists; HEK293 GAL4-hgDAF12 luciferase reporter, agonist mode; percent of butyrate response; AID 743050; shares compounds with hgDAF-12 ag; activation, % at 6.8 µM; actives 80% (n = 3,300);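 active = mean activation over triplicate wells above the hit cutoff derived from the earlier primary screen, cut at about 11% in these data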;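 note: 0% = DMSO low control and 100% = 2 mM sodium butyrate high control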
# LXR ag 2 – counter-screen for DAF-12 agonists: agonists of human LXR-beta. HEK293 Gal4-LXR luciferase reporter, 24 h. activation, % at 6.8 µM. 3,300 tested, under 10 active. shares compounds with hgDAF-12 ag;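 active = mean activation of the triplicate above a set limit carried over from the primary screen, none filed active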
# * marks the source's active call; other numbers are inactive results; . = no result given. This is a sample that favours compounds with a hit; in the whole collection about 4.1% have one here.
SMILES,ssDAF12 agonist,DAX1 inh-1,DAX1 inh-2,hgDAF-12 ag,hcDAF12 agonist,DAX1 conf,SF1 AF2mut Luc,hgDAF12 conf,LXR ag 2,others
Cc1cc(C)cc(NC(=O)c2ccc3nc[nH]c3c2)c1,-1.8,-1.5,0.5,5.7,-1.1,.,.,.,.,
COc1ccc(OC)c(CN2C(=O)CN(S(C)(=O)=O)CC2(C)c2nnnn2C2CCCC2)c1 (configuration not stated),-1.5,.,-0.7,-0.7,2.0,.,.,.,.,
CC(=O)c1sc(NC(=O)c2ccccc2F)nc1C,0.2,-0.4,5.4*,14.0*,5.4,12.9*,6.4*,14.3*,0.6,
Clc1ccc(OCc2nc3ccccc3[nH]2)cc1,0.0,1.8,4.7*,23.0*,1.5,9.8*,9.3*,10.3,0.7,
Cc1ccc(-c2nc3ccc(Br)cn3c2CC(C)(C)C)cc1,-0.3,-0.6,1.5,4.6,3.0,.,.,.,.,
CCN1CCCCC(NC(=O)c2ccccc2OC)C1=O (configuration not stated),-0.9,.,-1.6,2.1,-0.4,.,.,.,.,
C=CCOc1c(Br)cc(CNc2ccc(NC(=O)CCC)cc2)cc1OCC,-0.3,-1.3,-0.1,1.7,-1.2,.,.,.,.,
O=[N+]([O-])c1cccc(COc2ccc(CN3CCOCC3)cc2)c1,1.4*,1.8,7.2*,20.2*,7.8*,9.8*,5.5*,16.0*,0.8,LXR ag=1.2;hcDAF12 ag=6.6*
O=C(NCc1ccccc1)[C@H]1CCCN1C(=O)[C@H]1CCCN1C(=O)c1ccc(Cl)cc1,-1.0,.,-0.9,-0.2,-0.5,.,.,.,.,
O=C(Nc1ccc2c(c1)OCCO2)c1cc2ccccc2o1,1.0*,0.0,5.7*,20.1*,12.2*,20.1*,8.3*,16.9*,1.1,LXR ag=1.8;hcDAF12 ag=8.1*
C=CCNC(=S)N1N=C(c2ccco2)CC1c1ccco1 (configuration not stated),-0.5,-0.5,-0.3,0.2,-0.3,.,.,.,.,
COc1ccc(Nc2nc(C)c(C(C)=O)s2)cc1,-1.0,.,4.9*,16.9*,4.4,5.1*,4.6*,7.6,0.3,
NC1=[N+](Cc2ccccc2)C(Cc2ccccc2)C2C(=C3CCCCC3n3c(=O)n(-c4ccccc4)c(=O)n32)N1 (configuration not stated),-0.7,.,-1.1,2.7,0.1,.,.,.,.,
CN(C)[C@@H]1CCN(c2ccc3c(c2)O[C@H]2CCN(C2)S3(=O)=O)C1,0.2,.,-0.8,8.0,0.1,.,.,.,.,
C/C(=N\NC(=O)c1nn(C)c(C)c1Br)c1cccc(NC(=O)c2ccoc2C)c1,0.2,2.5,5.0*,16.5*,5.9*,0.6,0.6,4.7,0.3,
Cc1noc(C)c1C(=O)Nc1nc2ccc(F)cc2s1,0.6,1.9,8.9*,14.3*,7.0*,9.8*,5.3*,14.2*,0.8,LXR ag=1.5;hcDAF12 ag=5.8*
CC(=O)c1cccc(NC(=O)c2cnn3ccccc23)c1,-0.6,1.2,5.6*,13.7*,5.8*,6.5*,5.2*,11.7*,0.6,
C[C@H]1CN([C@@H](C)CO)C(=O)CCCn2nncc2CO[C@H]1CN(C)S(=O)(=O)c1ccc2c(c1)OCCCO2,-1.1,2.2,1.5,-3.1,-2.1,.,.,.,.,
CCCC(C)C(=O)NC1CCCCN(Cc2ccccc2C)C1=O (configuration not stated),-0.5,.,-0.3,1.9,-3.0,.,.,.,.,
CC(=O)Nc1ccc2oc(-c3ccccc3)nc2c1,0.7,4.0,5.6*,15.2*,1.9,12.2*,8.8*,15.1*,0.7,
Cc1c(C(=O)N2CCN(C)CC2)oc2c1C(=O)CC(C)(C)C2,-1.6,-0.6,0.6,-1.9,-0.9,.,.,.,.,
O=C(Nc1ccc2oc(-c3ccccc3F)nc2c1)c1ncn[nH]1,0.9,0.0,5.0*,18.7*,6.4*,9.3*,5.3*,18.6*,0.8,
CCC(C)c1ccc(S(=O)(=O)N2CCN(C(C)CC(=O)O)CC2)cc1 (configuration not stated),-1.6,-0.2,0.3,0.8,0.2,.,.,.,.,
CCCC1CCC2(CC1)CCC2OC(=S)NCCc1ccc(Cl)cc1 (configuration not stated),-0.8,.,.,-2.5,0.2,.,.,.,.,
O=C(c1cc(-c2cccc(O)c2)on1)N1CCOCC1,0.9,0.8,8.0*,15.6*,3.6,13.1*,7.1*,12.0*,0.7,
SMILES,ssDAF12 agonist,DAX1 inh-1,DAX1 inh-2,hgDAF-12 ag,hcDAF12 agonist,DAX1 conf,SF1 AF2mut Luc,hgDAF12 conf,LXR ag 2,others
C=CCNc1nnc(Cl)c2ccccc12,.,-1.6,.,.,.,.,.,.,.,
Cc1ccc(CNC(=O)CSc2nc3[nH]ncc3c(=O)[nH]2)cc1,-0.4,-0.4,-0.2,-2.5,-1.1,.,.,.,.,
CC(=O)CC[C@@H]1CC[C@]2(CCCN(C(=O)C3CCCC3)C2)O1,-0.8,.,0.5,-2.0,2.5,.,.,.,.,
C/C(=N/NC(=O)c1ccccn1)c1ccco1,0.9,-0.2,5.5*,13.4*,2.7,8.1*,4.0*,13.2*,0.6,
COc1c2c(cc3oc(=O)ccc13)OC(C)(C)C=C2,-1.0,3.8,0.6,10.3,3.9,.,.,.,.,
COc1cc(C(=O)NCC2CCCO2)cc(Br)c1OCc1ccccc1 (configuration not stated),-1.8,-0.7,-3.1,-2.7,-2.2,.,.,.,.,
O=C(/C=C/c1ccc([N+](=O)[O-])cc1)Nc1ncc([N+](=O)[O-])s1,0.7,4.0,7.4*,26.9*,11.7*,-5.5,-6.3,5.6,0.7,LXR ag=0.9;hcDAF12 ag=5.8*
O=C(/C=C\Nc1ccc2c(c1)OCO2)c1cccs1,1.0*,-1.0,9.0*,16.9*,8.3*,12.1*,-0.1,12.3*,1.0,LXR ag=1.8;hcDAF12 ag=10.6*
COc1cccc(NC(=O)Cc2nnc(SCC(=O)NC3=NCCS3)n2C)c1,-1.2,1.5,0.1,2.3,-0.9,.,.,.,.,
O=C(Nc1nc2ccccc2s1)c1ccc(F)cc1,1.8*,2.3,4.7*,15.9*,7.8*,8.0*,4.3*,19.8*,1.2,LXR ag=1.6;hcDAF12 ag=8.8*
COc1ccc(C(CNC(=O)c2cccc(Br)c2)N2CCCC2)cc1 (configuration not stated),-1.1,-0.4,1.5,2.0,-0.1,.,.,.,.,

# Compound activity deposited in PubChem by The Scripps Research Institute Molecular Screening Center.
